Results on 8 compounds are retold here after PubChem BioAssay (NCI).

Some test systems named below: NCI-H23 lung; NCI-H226 lung; NCI-H322M lung; HOP-62 NSCLC; NCI-H460 lung; HOP-92 NSCLC; NCI-H522 lung; A549/ATCC NSCLC; 786-0 renal; COLO 205 colon; DU-145 prostate; K-562 leukemia; MALME-3M melanoma; MDA-MB-231 breast; RXF 393 renal; SF-268 CNS; SF-295 CNS; SF-539 CNS; M14 melanoma.
What all share (assay): NCI-60 one-dose screen, 48 h (100 = growth as untreated, 0 = no growth, -100 = all killed)
What all share (conditions): 10 µM unless noted

About 83,000 compounds went through this panel and 20% of them were active in at least one assay; those are over-represented in the sample as a whole.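 Each cell line was grown in a 96-well plate and treated with one concentration of compound for 48 hours. Values below 10 were considered active.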 Unmarked numbers belong to inactive results. Activity calls are given as the source filed them.

For `O=C1CNCCN1`, the growth in the assay on NCI-H23 lung is 96.4%; in the assay on NCI-H226 lung, 97.1%; in the assay on NCI-H322M lung, 106%; in the assay on HOP-62 NSCLC it was 114%; in the assay on NCI-H460 lung, 105%; with HOP-92 NSCLC, 105%. Besides, the growth with NCI-H522 lung was 90.9%; with A549/ATCC NSCLC, 93.4%; with 786-0 renal, 100%; with COLO 205 colon, 122%; with DU-145 prostate, 107%; in the assay on K-562 leukemia, 101%. Besides, the growth in the assay with MALME-3M melanoma was 104%; in the assay on MDA-MB-231 breast, 97.9%; in the assay on RXF 393 renal it was 98.5%; in the assay on SF-268 CNS, 107%; in the assay with SF-295 CNS, 97.4%; in the assay with SF-539 CNS it was 95.8%. Further, in the assay with M14 melanoma, the growth was 105%.
As to `C=C1C(=O)O[C@H]2[C@H]1CC/C(Cn1cc(-c3ccc(OC)cc3)nn1)=C\CC[C@@]1(C)O[C@@H]21`, the growth was 4.37% (active) with NCI-H23 lung; -44.1% (active) in the assay with NCI-H226 lung; 88.7% with NCI-H322M lung; 49.7% in the assay with HOP-62 NSCLC; 87.6% in the assay with NCI-H460 lung; -60.1% (active) in the assay on HOP-92 NSCLC. For the same compound, the growth in the assay with NCI-H522 lung is -78.7% (active); in the assay with A549/ATCC NSCLC, 57.3%; in the assay on 786-0 renal, -83.2% (active); in the assay with COLO 205 colon, -86% (active); with DU-145 prostate it was -35% (active); in the assay with K-562 leukemia, -9.11% (active). Besides, the growth in the assay with MALME-3M melanoma is -62.3% (active); in the assay with MDA-MB-231 breast it was -12.3% (active); in the assay with RXF 393 renal it was -63.6% (active); in the assay on SF-268 CNS, 12.7%; in the assay on SF-295 CNS, 88.8%; with SF-539 CNS, -16.6% (active). The growth in the assay on M14 melanoma is -43.9% (active).
`Cn1c(=O)c2c(nc(Br)n2CC(=O)Nc2ccc(F)cc2)n(C)c1=O`: the growth was 95.8% in the assay with NCI-H23 lung; 103% in the assay on NCI-H226 lung; 111% in the assay with NCI-H322M lung; 96.9% in the assay on HOP-62 NSCLC; 109% in the assay with NCI-H460 lung; 87.6% in the assay on HOP-92 NSCLC. Also, the growth in the assay with NCI-H522 lung was 81.3%; in the assay on A549/ATCC NSCLC, 92.5%; in the assay on 786-0 renal, 95.3%; with COLO 205 colon it was 104%; with DU-145 prostate, 109%; in the assay with K-562 leukemia, 104%. Also, the growth in the assay with MALME-3M melanoma is 103%; in the assay with MDA-MB-231 breast it was 90.1%; with RXF 393 renal, 108%; in the assay with SF-268 CNS, 108%; in the assay with SF-295 CNS, 108%; with SF-539 CNS, 100%. The growth with M14 melanoma was 99.7%.
As for `CC(=O)OCCCCCCn1c2ccccc2c2c3c(c4c5ccccc5n(C)c4c21)C(=O)N(O)C3=O`, the growth in the assay on NCI-H23 lung was 68%; with NCI-H226 lung, 63.7%; with NCI-H322M lung, 77.4%; with HOP-62 NSCLC it was 58.7%; with NCI-H460 lung, 48.1%; in the assay on HOP-92 NSCLC, 101%. Moreover, the growth was 50.4% in the assay with NCI-H522 lung; 94.5% in the assay with A549/ATCC NSCLC; 88% with 786-0 renal; 70.1% in the assay with COLO 205 colon; 89.9% in the assay on DU-145 prostate; 59.7% in the assay with K-562 leukemia. For the same compound, the growth in the assay on MALME-3M melanoma was 115%; in the assay on MDA-MB-231 breast, 64.5%; in the assay on RXF 393 renal it was 100%; in the assay with SF-268 CNS, 70.2%; with SF-295 CNS, 91.5%; in the assay with SF-539 CNS it was 94.3%. In addition, in the assay on M14 melanoma, the growth was 65.4%.
Regarding `COc1ccccc1CNc1nc(N)nc2[nH]c3ccc(O)cc3c12`, the growth with NCI-H23 lung was 57.8%; with NCI-H226 lung, 92.6%; in the assay with NCI-H322M lung it was 61.5%; in the assay on HOP-62 NSCLC, 37%; in the assay with NCI-H460 lung, 18.3%; with HOP-92 NSCLC, 34.1%. Moreover, the growth with NCI-H522 lung was 18.7%; in the assay on A549/ATCC NSCLC, 40.6%; in the assay on 786-0 renal, 83.2%; in the assay on COLO 205 colon it was 33.6%; in the assay with DU-145 prostate it was 91%; in the assay with K-562 leukemia, 11.1%. For the same compound, the growth is 53.6% in the assay with MALME-3M melanoma; 26.8% in the assay with MDA-MB-231 breast; 78% in the assay on RXF 393 renal; 64.7% in the assay with SF-268 CNS; 49.6% with SF-295 CNS; 45.5% with SF-539 CNS. For the same compound, the growth in the assay with M14 melanoma is 10.5%.
Regarding `Cc1ccc(N(CC(=O)Nc2ccc(S(=O)(=O)N3CCC(N4CCCC4)CC3)cc2)S(=O)(=O)c2ccc(Cl)cc2)cc1`, the growth with NCI-H23 lung is 77.6%; in the assay with NCI-H226 lung, 64.7%; with NCI-H322M lung it was 22.5%; in the assay with HOP-62 NSCLC it was 67.6%; in the assay on NCI-H460 lung, -58.5% (active); with HOP-92 NSCLC, 50.9%. Further, the growth in the assay on NCI-H522 lung is 44.2%; with A549/ATCC NSCLC it was 20.2%; in the assay on 786-0 renal it was -70.5% (active); in the assay on COLO 205 colon it was -60.5% (active); with DU-145 prostate it was 9.76% (active); in the assay with K-562 leukemia, -44.9% (active). Further, the growth in the assay with MALME-3M melanoma was -81.2% (active); in the assay with MDA-MB-231 breast, -42.9% (active); with RXF 393 renal it was -70.8% (active); with SF-268 CNS, 34.8%; in the assay with SF-295 CNS, -64.5% (active); in the assay on SF-539 CNS, -89.7% (active). Further, the growth in the assay with M14 melanoma was -68.8% (active).
As to `CC1(c2ccccc2)OC1C(=O)O` (configuration not stated), the growth in the assay on NCI-H23 lung is 94.1%; in the assay with NCI-H226 lung it was 104%; in the assay on NCI-H322M lung it was 97.9%; in the assay with HOP-62 NSCLC, 107%; in the assay with NCI-H460 lung it was 107%; in the assay on HOP-92 NSCLC, 119%. Moreover, the growth in the assay on NCI-H522 lung was 97.8%; in the assay on A549/ATCC NSCLC, 105%; in the assay with 786-0 renal, 99.7%; in the assay on COLO 205 colon, 115%; in the assay with DU-145 prostate, 108%; in the assay on K-562 leukemia it was 111%. The growth was 88.5% with MALME-3M melanoma; 110% in the assay with MDA-MB-231 breast; 103% in the assay on RXF 393 renal; 106% with SF-268 CNS; 101% in the assay on SF-295 CNS; 96.1% in the assay on SF-539 CNS. Besides, the growth with M14 melanoma is 95.2%.
Turning to `N#CCCCCCn1c2ccccc2c2c3c(c4c5ccccc5n(CCCCCC#N)c4c21)C(=O)N(O)C3=O`, the growth with NCI-H23 lung is 72.5%; in the assay on NCI-H226 lung, 79.1%; with NCI-H322M lung, 81.5%; with HOP-62 NSCLC, 37.1%; in the assay with NCI-H460 lung, 87.7%; in the assay with HOP-92 NSCLC it was 87.4%. Further, the growth was 53.7% with NCI-H522 lung; 94.5% in the assay with A549/ATCC NSCLC; 92.1% with 786-0 renal; 84.6% with COLO 205 colon; 93.6% in the assay with DU-145 prostate; 79.7% in the assay on K-562 leukemia. For the same compound, the growth in the assay on MALME-3M melanoma was 77.1%; in the assay on MDA-MB-231 breast, 32.3%; in the assay with RXF 393 renal it was 80.8%; with SF-268 CNS, 70.3%; in the assay with SF-295 CNS it was 89.2%; with SF-539 CNS it was 71%. Also, in the assay with M14 melanoma, the growth is 85.3%.
